Measured values from ChEMBL document CHEMBL3988442, “University of Dundee, Small-Polar-MMV Screening Library” (2021).

What follows are molecules tested against T1, Arginase-2, mitochondrial (Homo sapiens) (UniProt P78540) (assay: in vitro enzyme assay to detect the production of urea directly proportional to the activity of Arginase II). Settings: 33.3 µM.
T1 sequence (whole entry): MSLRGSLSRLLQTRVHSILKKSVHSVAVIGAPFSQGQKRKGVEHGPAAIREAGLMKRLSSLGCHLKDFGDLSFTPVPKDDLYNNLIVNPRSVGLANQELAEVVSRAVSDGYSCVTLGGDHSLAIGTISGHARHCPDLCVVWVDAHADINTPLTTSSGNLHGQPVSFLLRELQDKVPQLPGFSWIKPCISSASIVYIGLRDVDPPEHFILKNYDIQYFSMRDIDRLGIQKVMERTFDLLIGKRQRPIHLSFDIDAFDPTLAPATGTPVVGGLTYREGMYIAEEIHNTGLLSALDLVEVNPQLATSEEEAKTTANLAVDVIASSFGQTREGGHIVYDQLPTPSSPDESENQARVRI
Type: functional
Parameters: scale not given: in the data most compounds retested in dose-response had high values
In the case of `CCc1nc(C2CCCN2C(=O)c2ccc3c(c2)nnn3CC)no1` (stereo not given), the Percent Effect is reported as 0%. Molecule `c1cnnc(N2CCCC2CNCc2nc(-c3ccsc3)no2)c1` (stereo not given) has a Percent Effect of -6.15%. `CC(=O)N1N=C(c2ccccc2)OC1C(=O)NCCC1=CCCCC1` (stereo not given) gave a Percent Effect of 2.21%. With `CCO[C@@H]1CO[C@@]2(CCCN(S(=O)(=O)c3cccnc3)C2)C1` the Percent Effect was 3.64%. With `Cc1ccc(C(=O)N2CCC3(CC2)COC(COc2ccccn2)C3)o1` (stereo not given) the Percent Effect was -2.83%. Molecule `CS(=O)(=O)NCC1CCCN(C(=O)COc2ccc(F)cc2)C1` (stereo not given) has a Percent Effect of 1.23%. Molecule `CN1CC(c2ccccc2)CC12CCN(C(=O)c1c(Cl)cnn1C)CC2` (stereo not given) has a Percent Effect of 10.8%. For `O=C(NCc1cc[nH]n1)NCC(O)COc1cccc(F)c1` (stereo not given), the Percent Effect was -7.98%. `O=C1NC2(CCN(Cc3cccnc3)CC2)CC1c1ccncc1` (stereo not given) gave a Percent Effect of -0.405%. Work on `CCSCCC(=O)NS(=O)(=O)c1ccc2c(c1)OCCO2` yielded a Percent Effect of 1.23%. Molecule `CC(C)CN1CCN(C)C2(CCN(Cc3ccsc3)CC2)C1=O` has a Percent Effect of 1.83%. Work on `COc1c(C2CCCN2Cc2c(C)noc2C)c(C)nn1C` (stereo not given) yielded a Percent Effect of 1.33%. With `CC(C)(N)C(=O)N1CCCC1c1cncc(Oc2ccc(F)cc2)n1` (stereo not given) the Percent Effect was -0.443%. For `O=C1CC2(CCN(Cc3ccoc3)C2)CN1c1ccc2c(c1)OCO2` (stereo not given), the Percent Effect was 0.81%. Molecule `CCC(NC(N)=O)c1ccccc1OCC(=O)N1CCCC1` (stereo not given) has a Percent Effect of -4.92%. For `CCOc1ccccc1C(=O)N1CCCC1c1ncc2c(n1)CCNC2` (stereo not given), the Percent Effect was -4.42%. `Cc1cc(CN(C)C(=O)NCC(C)N2CCc3ccccc32)no1` (stereo not given) gave a Percent Effect of -2.25%. In the case of `Cc1ccc(CCN2CCC(N(C)Cc3noc(C4CC4)n3)C2)cc1` (stereo not given), the Percent Effect is reported as 3.69%. `CC(C)n1[nH]c(=O)c2c1NC(=O)CC2c1cccnc1` (stereo not given) gave a Percent Effect of 1.75%. `O=C(NCCOc1ccc2c(c1)CCC2)N1CCS(=O)(=O)CC1` gave a Percent Effect of -0.82%. For `CCC(NC(=O)CC(F)(F)F)c1ccccc1OCC(=O)N1CCCC1` (stereo not given), the Percent Effect was 0%. Work on `CC(C)CN1C[C@@H]2CN(C(=O)[C@H]3CCCO3)C[C@@H]2C1=O` yielded a Percent Effect of 3.65%. In the case of `CN1CCN(c2cc(CNC(=O)c3ccc(=O)[nH]n3)ccn2)CC1`, the Percent Effect is reported as 9.43%. For `CC(=O)N1CC(=O)N(c2ccccc2)CC12CCN(CC1CC1)C2` (stereo not given), the Percent Effect was -2.02%. `CC(C)c1ncc(S(C)(=O)=O)c(C2CCCNC2)n1` (stereo not given) gave a Percent Effect of 14.3%. `CC(C)c1noc(CCCC(=O)NC2CCS(=O)(=O)C2)n1` (stereo not given) showed a Percent Effect of -7.98%. `c1ccc(OCc2ccncc2)c(CNC2CCc3ncnn3C2)c1` (stereo not given) showed a Percent Effect of 10.7%. With `O=C(Nc1ccccc1)C1=CC2(CCNCC2)c2ccccc21` the Percent Effect was 3.2%. With `CC(NC(=O)N1CCN(c2ccc(Cl)cc2)CC1)C(=O)N1CCSCC1` (stereo not given) the Percent Effect was 0.35%. With `CC(C)N(Cc1nc2c(cnn2C)c(=O)[nH]1)c1ccccc1` the Percent Effect was 4.1%. `CCc1nc(C2CCCN2C(=O)c2ncoc2CC)no1` (stereo not given) gave a Percent Effect of -4.92%. For `O=C(c1ccc(F)cc1F)N1C[C@@H](O)[C@H](N2CCOCC2)C1`, the Percent Effect was -3.1%. Work on `Cc1cnn(CC2CCN(CC(O)COc3ccc(F)cc3)CC2)c1` (stereo not given) yielded a Percent Effect of -5.94%. Molecule `Cc1cc(-c2nn(C)c(Cl)c2CN2CCOCC(O)C2)no1` (stereo not given) has a Percent Effect of 15.7%. Molecule `CC(=O)N(Cc1ncc(C)o1)C1CCN(CCCc2cnn(C)c2)C1` (stereo not given) has a Percent Effect of -3.99%. `Cc1ccc([C@@H]2CN(C(=O)c3ccc[nH]3)C[C@H]2NC(=O)C2CC2)cc1` showed a Percent Effect of -3.85%. `Cc1cnn(CC2CN(CC(=O)NCc3ccccn3)CCO2)c1` (stereo not given) gave a Percent Effect of -4.88%. For `COc1ccc(C(=O)N2CC[C@H](CO)[C@H](O)C2)c(C)c1`, the Percent Effect was 16.4%. Molecule `Cc1nccn1C1CCCN(C(=O)COCC(F)(F)F)C1` (stereo not given) has a Percent Effect of -2.05%. With `O=C(CSc1ccc(F)c(F)c1)NS(=O)(=O)c1ccc2c(c1)OCCO2` the Percent Effect was 1.23%.

The molecules below were run against T2, Proteasome subunit beta (Trypanosoma cruzi) (UniProt O96673) (assay: Trypanosoma cruzi proteasome chymotrypsin-like activity (TcProtChymo) assay.). Settings: 9.37 µM.
T2 sequence (whole entry): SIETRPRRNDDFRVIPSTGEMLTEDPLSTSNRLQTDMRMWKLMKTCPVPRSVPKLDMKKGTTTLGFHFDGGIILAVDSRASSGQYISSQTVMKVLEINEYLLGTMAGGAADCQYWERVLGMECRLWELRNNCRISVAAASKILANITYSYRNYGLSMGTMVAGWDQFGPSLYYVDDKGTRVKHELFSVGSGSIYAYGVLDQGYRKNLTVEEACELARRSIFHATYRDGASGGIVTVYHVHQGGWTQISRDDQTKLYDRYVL
Type: functional
Parameters: scale not given: in the data most compounds retested in dose-response had high values
`CCc1nc(C2CCCN2C(=O)c2ccc3c(c2)nnn3CC)no1` (stereo not given) gave a Percent Effect of 3.99%. `c1cnnc(N2CCCC2CNCc2nc(-c3ccsc3)no2)c1` (stereo not given) gave a Percent Effect of 0.256%. In the case of `CC(=O)N1N=C(c2ccccc2)OC1C(=O)NCCC1=CCCCC1` (stereo not given), the Percent Effect is reported as 7.55%. Molecule `CCO[C@@H]1CO[C@@]2(CCCN(S(=O)(=O)c3cccnc3)C2)C1` has a Percent Effect of 18.3%. Molecule `Cc1ccc(C(=O)N2CCC3(CC2)COC(COc2ccccn2)C3)o1` (stereo not given) has a Percent Effect of 7.33%. `CS(=O)(=O)NCC1CCCN(C(=O)COc2ccc(F)cc2)C1` (stereo not given) showed a Percent Effect of 3.5%. With `CN1CC(c2ccccc2)CC12CCN(C(=O)c1c(Cl)cnn1C)CC2` (stereo not given) the Percent Effect was 10.3%. In the case of `O=C(NCc1cc[nH]n1)NCC(O)COc1cccc(F)c1` (stereo not given), the Percent Effect is reported as 8.74%. Molecule `O=C1NC2(CCN(Cc3cccnc3)CC2)CC1c1ccncc1` (stereo not given) has a Percent Effect of 19%. For `CCSCCC(=O)NS(=O)(=O)c1ccc2c(c1)OCCO2`, the Percent Effect was 4.69%. `CC(C)CN1CCN(C)C2(CCN(Cc3ccsc3)CC2)C1=O` was tested, and the Percent Effect was -2.49%. `COc1c(C2CCCN2Cc2c(C)noc2C)c(C)nn1C` (stereo not given) showed a Percent Effect of 6.19%. Work on `CC(C)(N)C(=O)N1CCCC1c1cncc(Oc2ccc(F)cc2)n1` (stereo not given) yielded a Percent Effect of 1.31%. Molecule `O=C1CC2(CCN(Cc3ccoc3)C2)CN1c1ccc2c(c1)OCO2` (stereo not given) has a Percent Effect of 4.68%. Molecule `CCC(NC(N)=O)c1ccccc1OCC(=O)N1CCCC1` (stereo not given) has a Percent Effect of 9.81%. `CCOc1ccccc1C(=O)N1CCCC1c1ncc2c(n1)CCNC2` (stereo not given) was tested, and the Percent Effect was 7.06%. `Cc1cc(CN(C)C(=O)NCC(C)N2CCc3ccccc32)no1` (stereo not given) showed a Percent Effect of -2.46%. In the case of `Cc1ccc(CCN2CCC(N(C)Cc3noc(C4CC4)n3)C2)cc1` (stereo not given), the Percent Effect is reported as 11.7%. Molecule `CC(C)n1[nH]c(=O)c2c1NC(=O)CC2c1cccnc1` (stereo not given) has a Percent Effect of 18.7%. With `O=C(NCCOc1ccc2c(c1)CCC2)N1CCS(=O)(=O)CC1` the Percent Effect was 1.28%. `CCC(NC(=O)CC(F)(F)F)c1ccccc1OCC(=O)N1CCCC1` (stereo not given) showed a Percent Effect of 13.4%. In the case of `CC(C)CN1C[C@@H]2CN(C(=O)[C@H]3CCCO3)C[C@@H]2C1=O`, the Percent Effect is reported as 5.06%. Molecule `CN1CCN(c2cc(CNC(=O)c3ccc(=O)[nH]n3)ccn2)CC1` has a Percent Effect of 9.81%. `CC(=O)N1CC(=O)N(c2ccccc2)CC12CCN(CC1CC1)C2` (stereo not given) gave a Percent Effect of 12.1%. Molecule `CC(C)c1ncc(S(C)(=O)=O)c(C2CCCNC2)n1` (stereo not given) has a Percent Effect of 3.94%. Work on `CC(C)c1noc(CCCC(=O)NC2CCS(=O)(=O)C2)n1` (stereo not given) yielded a Percent Effect of 12.6%. `c1ccc(OCc2ccncc2)c(CNC2CCc3ncnn3C2)c1` (stereo not given) gave a Percent Effect of 11.5%. `O=C(Nc1ccccc1)C1=CC2(CCNCC2)c2ccccc21` was tested, and the Percent Effect was 13.5%. `CC(NC(=O)N1CCN(c2ccc(Cl)cc2)CC1)C(=O)N1CCSCC1` (stereo not given) showed a Percent Effect of 17.8%. Molecule `CC(C)N(Cc1nc2c(cnn2C)c(=O)[nH]1)c1ccccc1` has a Percent Effect of 1.96%. In the case of `CCc1nc(C2CCCN2C(=O)c2ncoc2CC)no1` (stereo not given), the Percent Effect is reported as -5.38%. Work on `O=C(c1ccc(F)cc1F)N1C[C@@H](O)[C@H](N2CCOCC2)C1` yielded a Percent Effect of 17.9%. `Cc1cnn(CC2CCN(CC(O)COc3ccc(F)cc3)CC2)c1` (stereo not given) gave a Percent Effect of 4.21%. `Cc1cc(-c2nn(C)c(Cl)c2CN2CCOCC(O)C2)no1` (stereo not given) gave a Percent Effect of 13%. `CC(=O)N(Cc1ncc(C)o1)C1CCN(CCCc2cnn(C)c2)C1` (stereo not given) was tested, and the Percent Effect was 26.2%. Molecule `Cc1ccc([C@@H]2CN(C(=O)c3ccc[nH]3)C[C@H]2NC(=O)C2CC2)cc1` has a Percent Effect of 17.3%. With `Cc1cnn(CC2CN(CC(=O)NCc3ccccn3)CCO2)c1` (stereo not given) the Percent Effect was 5.17%. `COc1ccc(C(=O)N2CC[C@H](CO)[C@H](O)C2)c(C)c1` showed a Percent Effect of 10.1%. With `Cc1nccn1C1CCCN(C(=O)COCC(F)(F)F)C1` (stereo not given) the Percent Effect was 0.597%. For `O=C(CSc1ccc(F)c(F)c1)NS(=O)(=O)c1ccc2c(c1)OCCO2`, the Percent Effect was 3.16%.
